TDP1 cell noCPT: qHTS for Inhibitors of human tyrosyl-DNA phosphodiesterase 1 (TDP1): qHTS in cells in absence of CPT; DT40 Tdp1-/- hTDP1 cells, no CPT, ATP luminescence, 48 h; Potency, µM (highest dose often 46.2 µM), hits mostly inhibitors; 420,000 compounds, 15% hits; AID 686978, 2013; also: nearly all actives have a fitted effect of over 55% in size
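Compound effects on proliferation are scored in DT40 Tdp1-/-;hTDP1 cells in the absence of CPT. ATP levels (CellTiter-Glo luminescence) are recorded after a ≥48 hr, 37 °C incubation.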
HT1080NT lethal: qHTS for induction of synthetic lethality in tumor cells producing 2HG: qHTS for the HT-1080-NT fibrosarcoma cell line; HT-1080-NT fibrosarcoma viability, CellTiter-Glo ATP luminescence, 48 h; Potency, µM (top dose mostly 46.1 µM), most hits filed as cytotoxic; 360,000 compounds, 1.6% hits; AID 686970, 2013;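 also: NT is the 2HG producing partner of a matched IDH1 knockdown line; nearly all actives have a fitted effect of over 55% in size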
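A 48-hour cytotoxicity screen used HT-1080-NT cells plated 2 hours before compound delivery. ATP-based CellTiter-Glo luminescence measured viability, normalized to DMSO and no-cell controls.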
HT1080 IDH1KD tx: qHTS for induction of synthetic lethality in tumor cells producing 2HG: qHTS for the HT-1080-IDH1KD cell line. HT-1080 IDH1 knockdown viability, ATP luminescence, 48 h. Potency, µM (doses to about 46.1 µM), actives largely listed as cytotoxic. 360,000 compounds, 2% hits. AID 686971, 2013
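% activity derives from luminescence (CellTiter-Glo), normalised to DMSO and no-cell wells. HT-1080-IDH1KD cells, 750/well, had 48 h compound exposure at 37 °C.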
TDP1 cell CPT: qHTS for Inhibitors of human tyrosyl-DNA phosphodiesterase 1 (TDP1): qHTS in cells in presence of CPT; 420,000 compounds, 12% hits; Potency, µM (series often up to 46.2 µM), usual class: inhibitors; chicken DT40 Tdp1-/-;hTDP1 cells + 20 nM CPT, ATP luminescence, 48 h; also: nearly all actives have a fitted effect of over 55% in size
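Chicken DT40 Tdp1-/- cells complemented with human TDP1, 400 cells/well, exposed to compounds plus 20 nM camptothecin for at least 48 h at 37 C; viability read as ATP content by CellTiter-Glo luminescence.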
IL1B secr inh: qHTS for Inhibitors of Inflammasome Signaling: IL-1-beta AlphaLISA Primary Screen | THP-1 LPS/ATP IL-1B secretion, AlphaLISA, 16 h; active compounds read low | activity change, % at 57.5 µM | 360,000 compounds, 4.7% hits | AID 743279, 2014; in the data active = activity change below about -50%; inconclusive = mostly about -30% to -49%
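THP-1 cells pretreated 1 hr with compounds (up to 57.5 uM final), then stimulated with LPS (250 ng/mL final) plus ATP (1.25 mM final); secreted IL-1B measured by AlphaLISA after 16 hr, decreased signal indicating inhibition.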
Numbers stand for hits; n = inactive; u = inconclusive; x = not tested or not shown. Hits are enriched below; roughly 19% of the tested compounds scored in any of these assays. Unless noted, calls follow the shape of the dose curve; as a rule, active = well fitted curve in the direction sought with a large enough effect; inconclusive = small, poorly fitted or top-dose-only effect, or another doubt; inactive = no such curve, though single readings can be large; an effect the other way counts as inactive or inconclusive.

SMILES	TDP1 cell noCPT	HT1080NT lethal	HT1080 IDH1KD tx	TDP1 cell CPT	IL1B secr inh
C[C@@H]1CCCCO[C@@H](CN(C)Cc2ccc3c(c2)OCO3)[C@@H](C)CN([C@H](C)CO)C(=O)c2cc(NS(=O)(=O)c3ccccc3)ccc2O1	10µM	u	u	18µM	n
COc1ccc(Cl)c(Cn2c(NCc3ccccn3)nc3c2c(=O)n(C)c(=O)n3C)c1	15µM	n	n	u	n
Cc1ccc2nc(-c3ccc(F)cc3)c(Cc3cccc(Cl)c3)n2c1	26µM	u	u	21µM	n
O=C1NC[C@H](CCCCN2C[C@H](Cc3ccc(O)cc3)N(CCc3ccccc3)C(=O)C2=O)N(CCc2ccc(O)cc2)C1=O	n	n	n	n	n
CN(C)CCOC1(Cc2ccc(F)cc2)CCC(C(C)(C)C)CC1 (centres undefined)	18.4µM	n	n	u	-104.4
Cc1ccccc1S(=O)Cc1ccc(C(=O)NCc2ccccc2Cl)o1 (centres undefined)	u	x	x	20.6µM	x
O=C(C1CCCCC1)N1C[C@H](O)[C@@H](n2cc(-c3ccc(F)cc3)nn2)C[C@@H]1c1ccccc1	u	n	n	u	n
C[C@@H]1CN([C@@H](C)CO)C(=O)Cc2cc(NS(=O)(=O)c3cn(C)cn3)ccc2O[C@@H]1CN(C)C(=O)Nc1ccccc1	n	n	n	n	n
CN1CCCCCC1=NC1=C(C#N)CCCC1	n	n	n	n	n
Cn1c(=O)c(=O)n(C)c2cc(N3CCCC3)c(NC(=O)c3ccccc3F)cc21	n	x	x	n	x
COC(=O)[C@@H]1C[C@@]2(O)[C@H](O)[C@H](O)[C@H](O)C[C@H]2N1Cc1ccc(-c2ccccc2)cc1	n	n	n	n	-71
CC1CC2C3CC(F)C4=CC(=O)C=C[C@@]4(C)[C@@]3(F)C(O)C[C@]2(C)[C@]1(O)C(=O)COC(=O)C(C)(C)C (some centres undefined)	u	x	x	n	x
CC1CN(C(=S)Nc2cccc(Cl)c2Cl)CC(C)O1 (centres undefined)	n	n	n	n	n
CCn1nc(C(=O)N[C@@H](CCSC)c2nc3ccccc3[nH]2)c2ccccc2c1=O	n	n	n	n	n
COC(CNC(=O)c1ccc2c(c1)nc(C)n2-c1cccc(C)c1)OC	n	n	n	n	n
S=C(NCC1CCCO1)N1CCN(Cc2ccccc2)CC1 (centres undefined)	n	n	n	n	n
CSc1cccc(NC(=O)CNS(=O)(=O)c2ccccc2)c1	n	n	n	n	n
O=C(N/N=C/c1cccc2ccccc12)c1ccccc1Cl	n	n	n	n	-51.4
COc1ccc(C2c3ccc(O)cc3Oc3ncn4nc(-c5ccccn5)nc4c32)cc1 (centres undefined)	n	n	u	n	n
COC(=O)C1CCN(S(=O)(=O)c2ccc(N3CCCCS3(=O)=O)cc2)CC1	n	x	x	n	x
Cc1ccc(/C=C(\NC(=O)c2ccc(C)cc2)c2nc(=S)[nH][nH]2)cc1	u	n	n	15µM	n
CC(=O)Nc1cccc(C(=O)OC(C)C(=O)N2CCc3ccccc32)c1 (centres undefined)	4.1µM	n	n	29µM	n
Cc1ccccc1Cn1nc(C)c(NC(=O)C2c3ccccc3Oc3ccccc32)c1C	15µM	n	n	12µM	n
Cc1cc2nc(-c3ccc(SCC(=O)Nc4ccc5c(c4)OCCO5)nc3)[nH]c2cc1C	23.1µM	u	u	23.1µM	n
Cc1ccc(NC(=O)NC(=O)CN2C(=O)NC3(CCc4ccccc43)C2=O)c(C)c1 (centres undefined)	u	n	n	n	n
N#CCc1ccc(NS(=O)(=O)c2ccc(C3CCCCC3)cc2)cc1	14.6µM	u	u	23.1µM	n
NC(N)=N/N=C(\N=Nc1ccccc1)c1ccc(Cl)cc1	13µM	u	n	13µM	-113.5
Cc1ccc(N(CC(=O)N/N=C/c2cccc(Br)c2)S(C)(=O)=O)cc1	u	n	n	n	n

Source: PubChem (National Center for Advancing Translational Sciences (NCATS))
